Compounds without any hit were thinned out: in the full panel of roughly 83,000, 20% have a hit.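 Single-concentration screen, 48 h exposure, 96-well plates. Endpoint: percent growth. Below 10 = active.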 Values without a mark were called inactive.

The subject of this assay is MDA-MB-468 breast. Description: NCI-60 one-dose screen, 48 h (100 = growth as untreated, 0 = no growth, -100 = all killed). The note with it: 10 µM unless noted.
For `CC(=O)O.CN1[CH-]N(Cc2ccc(C#N)cc2)c2ccccc21.[Ag+]`, the growth was 97%. On to `C=C(C)[C@@H]1CC[C@]2(C(=O)NS(=O)(=O)c3ccccc3)CC[C@]3(C)[C@H](CC[C@@H]4[C@@]5(C)CC[C@H](OC(=O)NS(=O)(=O)c6ccccc6)C(C)(C)[C@@H]5CC[C@]43C)[C@@H]12`, for which the growth is 25.8%. The same measure for `O=C(NN1C(=O)CSC1c1ccc(Cl)cc1)c1[nH]c2ccc(F)cc2c1-c1ccccc1` (centres undefined): 69.3%; for `CCN(CC)CC(=O)Nc1c(C)cccc1C`: 101%.

Values taken from PubChem BioAssay (NCI).
